Here are results for 95 compounds from PubChem BioAssay AID1851 (National Center for Advancing Translational Sciences (NCATS), 2009).

Screen size: about 16,000 compounds; about 5,700 (36%) were called active. About 24% were inconclusive and are not listed. The call rests on the fitted dose curve; in most records, active means well fitted curve in the direction sought with a large enough effect; inconclusive means small, poorly fitted or top-dose-only effect, or effect the other way; inactive means no such curve, though single readings can be large or run the other way. Some of the results follow.
On the % scale 0 is the no-effect control and ±100 the full control effect.

In the test the target is Cytochrome P450 1A2 (Homo sapiens) (UniProt P05177). Kind of test: Cytochrome panel assay with activity outcomes. Conditions: recombinant CYP, pro-luciferin dealkylation, luminescence, p450-cyp1a2; series mostly up to 57.1 µM.
Cytochrome P450 1A2 (Homo sapiens), sequence (P05177 whole entry, looked up): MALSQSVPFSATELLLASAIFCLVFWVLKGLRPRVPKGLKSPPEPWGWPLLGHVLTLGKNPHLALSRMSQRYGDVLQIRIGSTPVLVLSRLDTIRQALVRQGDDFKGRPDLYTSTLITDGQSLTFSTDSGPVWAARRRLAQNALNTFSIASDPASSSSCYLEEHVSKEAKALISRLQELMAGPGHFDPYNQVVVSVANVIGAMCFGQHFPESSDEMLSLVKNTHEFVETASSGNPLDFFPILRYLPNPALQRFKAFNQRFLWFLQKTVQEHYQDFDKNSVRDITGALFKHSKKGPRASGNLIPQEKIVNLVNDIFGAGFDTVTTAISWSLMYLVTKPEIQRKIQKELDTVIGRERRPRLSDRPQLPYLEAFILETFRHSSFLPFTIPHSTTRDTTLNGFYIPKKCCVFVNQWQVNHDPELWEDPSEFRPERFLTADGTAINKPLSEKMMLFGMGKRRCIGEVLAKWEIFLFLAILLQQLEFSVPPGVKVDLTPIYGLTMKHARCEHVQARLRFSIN
On to `O=C(Nc1cccc(F)c1)N1CCCC2(CCN(S(=O)(=O)c3ccccc3)CC2)C1`, for which the AC50 entry is “inactive”.

Regarding `O=c1cc(N2CCN(c3ccccc3)CC2)[nH]c(=O)n1C1CCCCC1`, the AC50 entry was “inactive”. On to `C[C@H]1COC(=O)[C@H]2CCCN2C(=O)[C@@H](C)COC(=O)[C@H](Cc2ccccc2)NC1=O`, for which the activity, negative = inhibition was -1.22% [at 11.4 µM] (inactive). The same measure, in the same setting: the value for `C=CC[C@@H]1C=C[C@H](O/N=C2\c3cc(OC)ccc3O[C@H](c3cccc(OC)c3)[C@H]2O)[C@H](CO)O1` was -7.04% [at 11.4 µM] (inactive); that for `C#CCCCO/N=C1/C[C@@H](O)[C@@H](O)[C@@H]2[C@@H]3C(=O)N(C4CCCCC4)C(=O)[C@H]3CC[C@@H]12` was 1.04% [at 11.4 µM] (inactive). `O=C(c1ccncc1)N1CCC2(CC1)CN(Cc1cc(C(F)(F)F)cc(C(F)(F)F)c1)C2`: the AC50 entry is “inactive”. The same measure, in the same setting: for `Nc1ccccc1SCc1csc(-c2ccc(Cl)cc2)n1` the value was 0.631 µM (active); for `O=C1CCC(c2ccc(-n3ccnc3)cc2)=NN1`, 0.158 µM (active). Take `Nc1ccccc1Nc1ccccc1`: the AC50 is 25.1 µM (active). For `CC[C@H](C)C(=O)O[C@@H]1C[C@H](C)C=C2C=C[C@H](C)[C@@H](CC[C@H]3C[C@@H](O)CC(=O)O3)[C@H]21`, the AC50 entry is “inactive”. For the compound `O=C1c2ccc3c4c(ccc(c24)C(=O)N1c1ccc2ccccc2c1)CC3`, the AC50 is 0.794 µM (active).

In the case of `O=C1C(O)=C(O)C(=O)C(O)=C1O`, the activity, negative = inhibition is -3.27% [at 25.6 µM] (inactive). Take `Cc1cccc(N2CCN(c3ccc(NC(=O)/C=C(/C(=O)O)c4ccccc4)cc3)CC2)c1`: the AC50 entry is “inactive”. `Cc1c(C(=O)N/N=C/c2ccccc2)sc(=S)n1C`: the AC50 was 0.891 µM (active). In the case of `Cn1nccc1C(=O)Nc1ccc(Cl)cc1`, the AC50 is 4.47 µM (active).

Consider `COc1cc(/C=N/NC(=O)c2cccnc2)ccc1OC(=O)c1ccco1`, for which the concentration at half-maximal activity (AC50) is 12.6 µM (active). The same measure, in the same setting: the value for `COc1cccc(-c2ccc3ncnc(NCc4cnc(C)cn4)c3c2)c1` was 2.51 µM (active). Consider `CCOC(=O)c1c(NC(=O)CCCN2CCOCC2)sc2c1CC(C)(C)OC2`, for which the AC50 is 14.1 µM (active). Same read-out and setting: for `COc1ccc(NC(=O)c2ncn[nH]2)cc1` the value was 11.2 µM (active). On the same count and under the same terms, the value for `CCNc1ncc2nc(-c3cccs3)c(=O)n(C[C@H]3CCCO3)c2n1` was 2.51 µM (active); that for `CS(=O)(=O)Nc1cccc(-c2cc(Nc3ccccc3)ncn2)c1` was 0.398 µM (active); that for `CC(Sc1nnc(C(C)N(C)C)n1-c1ccc(Cl)cc1)C(=O)Nc1ccc2c(c1)OCO2` (stereo not given) was 17.8 µM (active).

Take `O=C(c1cc(C(F)(F)F)cc(C(F)(F)F)c1)N1CCC2(CCN(Cc3ccccc3)CC2)CC1`: the AC50 result is “inactive”.

As for `COC(=O)C[C@@H]1O[C@H]1[C@H](C)[C@@H](OC)C(C)C`, the activity, negative = inhibition is -6.59% [at 11.4 µM] (inactive).

Consider `Nc1ccc(Nc2ccccc2)cc1`, for which the AC50 is 12.6 µM (active). As to `Cc1cccc(N(CC(=O)N2CCOCC2)S(C)(=O)=O)c1`, the AC50 entry was “inactive”. In the case of `Clc1ccc(Cc2nc(-c3cccnc3)no2)cc1`, the AC50 is 1 µM (active). Same read-out and setting: for `CCC(c1nnnn1CCOC)N1CCN(C(=O)c2ccco2)CC1` (stereo not given) the value was “inactive”; for `Cc1noc(C)c1-c1nc(Nc2ccccc2)c2ccccc2n1`, 0.251 µM (active). On the same count and under the same terms, for `CN1CCN(CCC=C2c3ccccc3Sc3ccc(S(=O)(=O)N(C)C)cc32)CC1` the value was “inactive”. For the compound `CC1=CC(=O)c2ccccc2C1=O`, the AC50 is 0.158 µM (active). With `CC(N)=O`, the AC50 result is “inactive”. On to `CN(C)c1ccc(-c2cncnc2Nc2ccc(F)cc2)cc1`, for which the AC50 was 0.501 µM (active). `C[C@H](NC(=O)Cn1cncn1)c1ccccc1`: the AC50 entry was “inactive”. Same read-out and setting: for `Cc1ccc(NC(=O)/C(=C\c2cccnc2)NC(=O)c2ccco2)cc1` the value was “inactive”; for `Cc1ccc(OC(=O)c2oc3ccc(F)cc3c2C)c(C)c1`, 2.51 µM (active); for `COCCn1c(=O)c(-c2ccccc2)nc2cnc(N(C)C)nc21`, 3.16 µM (active).

Take `COC(=O)c1cn(NC(=O)c2ccc(F)cc2)c(=O)c2ccccc12`: the AC50 entry is “inactive”.

Take `CCOc1ccc(OCc2ccc(C(=O)NCc3cccnc3)o2)cc1`: the AC50 was 8.91 µM (active). Still for that read-out and setting: the value for `COc1ccc2[nH]cc(CCNc3ncnc4ccc(-c5cccc(C#N)c5)cc34)c2c1` was 2.51 µM (active). As to `CCOC(=O)C(C(=O)NCc1ccc(C)cc1)c1ncc(C(F)(F)F)cc1Cl` (stereo not given), the AC50 was 10 µM (active). As to `COc1ccc2c(c1)Cc1sc(NC(=O)c3ccco3)nc1-2`, the AC50 is 3.16 µM (active). `O=C(c1cnccn1)N1CCC2(CCCN(c3ccccc3)C2)CC1`: the AC50 entry is “inactive”. Same read-out and setting: for `Fc1ccc([C@H]2CCNC[C@H]2COc2ccc3c(c2)OCO3)cc1` the value was 3.16 µM (active). Same read-out and setting: the value for `C=CCNC(=S)Nc1ccc2nc(C)c(C)nc2c1` was 4.47 µM (active).

On to `CC(C)COc1ccc(C(=O)Nc2scc(-c3ccc(Cl)cc3Cl)c2C(N)=O)cc1`, for which the AC50 entry is “inactive”.

For the compound `CC(=O)OC[C@@H]1O[C@H](C/C=N\O[C@@H](C)CN2CCCCc3nc(C)c(C)cc32)C=C[C@@H]1OC(C)=O`, the activity, negative = inhibition was -2.17% [at 11.4 µM] (inactive). Regarding `CC(C)NC1(C(N)=O)CCN(Cc2ccccc2)CC1`, the activity, negative = inhibition is 7.61% [at 2.29 µM] (inactive). As for `C[C@@]1(C(NC(=O)Cc2ccccc2)c2ccc(-c3ccccc3)cc2)C[C@H]1C1CCCCC1` (stereo not given in full), the AC50 entry is “inactive”.

Regarding `CC1CCCN(C/C=C/c2ccccc2[N+](=O)[O-])C1` (stereo not given), the AC50 is 14.1 µM (active). The same measure, in the same setting: the value for `Cc1nn(CC(=O)NCCN2CCOCC2)c(C)c1[N+](=O)[O-]` was “inactive”. As for `CN(C)CCCn1c2ccccc2c2cnccc21`, the activity, negative = inhibition is -20% [at 2.29 µM] (inactive).

As to `O=C(O)c1nn(-c2ccccc2-c2n[nH]c(=O)[nH]c2=O)c(=O)[nH]c1=O`, the activity, negative = inhibition is -21.2% [at 11.4 µM] (inactive). In the case of `Cc1nn(-c2ccccc2)c2c1C(c1ccc(O)c(O)c1)N1C(=N2)C(Nc2ccccc2)=Nc2ccccc21` (stereo not given), the AC50 entry is “inactive”. For `Clc1ccc(-c2csc(N3CCC(c4ccccc4)C3)n2)cc1` (stereo not given), the AC50 is 3.55 µM (active).

As to `CCN(CC)S(=O)(=O)c1ccc(OC)c(NC(=O)CSc2ccccc2)c1`, the AC50 was 15.8 µM (active). Regarding `Oc1ccc(Cl)cc1Cc1cc(Cl)cc(Cc2cc(Cl)ccc2O)c1O`, the activity, negative = inhibition was -23.8% [at 2.29 µM] (inactive). Take `C/C=C\C1=C(CO)[C@H](O)[C@H]2OC2[C@@H]1O` (stereo not given in full): the activity, negative = inhibition is -5.28% [at 11.4 µM] (inactive).

For `CCOC(=O)C1=C[C@@]2(CC)CCCN3CCc4c(n1c1ccccc41)[C@H]32`, the AC50 entry is “inactive”.

In the case of `CC(=O)NS(=O)(=O)c1ccc(NC(=S)NC(=O)c2ccco2)cc1`, the AC50 result was “inactive”. On to `CC(C)(C)C(=O)N1CCc2cc(-c3csc(N)n3)ccc21`, for which the AC50 is 7.08 µM (active). The same measure, in the same setting: for `CCCN(CCC)CCNC(=O)C1CCCN(S(=O)(=O)c2ccc3c(c2)oc(=O)n3C)C1` (stereo not given) the value was “inactive”.

In the case of `O=C(C1CCN(S(=O)(=O)c2cccc3nsnc23)CC1)N1CCN(c2ccccc2F)CC1`, the AC50 result is “inactive”.

On to `COCCNC(=O)c1onc(CSc2ccc(Cl)cc2)c1C(=O)O`, for which the AC50 result was “inactive”. As for `O=C(c1cccc(F)c1)N1CCC[C@@]2(CCN(c3ccncc3)C2)C1`, the AC50 entry is “inactive”. On to `CC(=O)N1CCC2(CCCN(c3ccccc3)C2)CC1`, for which the AC50 entry is “inactive”. Still for that read-out and setting: for `Cc1ccccc1N(C(=O)Cc1cccs1)C(C(=O)NCC1CCCO1)c1cccnc1` (stereo not given) the value was “inactive”; for `CCCC(=O)Nc1nc2nc(-c3ccccc3)cc(-c3ccccc3)n2n1`, 2.51 µM (active); for `C[C@H](O)C(=O)Nc1c(I)c(C(=O)NC(CO)CO)c(I)c(C(=O)NC(CO)CO)c1I`, “inactive”. For `Clc1ccccc1NN(Cc1ccncc1)c1ccccc1Cl`, the AC50 is 5.01 µM (active).

For the compound `Cc1ccc([C@@]2(C)CC/C(=N/N=C3\CC[C@](C)(c4ccc(C)c(C)c4)c4cc(C)c(C)cc43)c3cc(C)c(C)cc32)cc1C`, the activity, negative = inhibition is -12.4% [at 11.4 µM] (inactive). Still for that read-out and setting: for `NC(Cc1ccccc1)=NCC(=O)O` the value was -5.52% [at 11.4 µM] (inactive).

For `COc1c(Cl)cc(Cl)cc1CNCCNCC(C)O` (stereo not given), the AC50 is 11.2 µM (active). For `COc1ccccc1NC(=S)NC(=O)c1ccc(-c2ccc(Cl)cc2)o1`, the AC50 was 2.82 µM (active). With `O=C(Nc1nnc(C2CC2)s1)c1ccncc1`, the AC50 is 12.6 µM (active). On the same count and under the same terms, the value for `CC(C)CO[C@H](c1ccc2c(c1)OCO2)[C@H](C)Br` was 0.631 µM (active); that for `Clc1ccc(-c2nnc(-c3ccc(Br)cc3)c(N3CCSCC3)n2)cc1` was 1.12 µM (active); that for `COc1ccc(NC(=O)CSc2nnc(C3CC3)n2-c2ccccc2)cc1` was “inactive”.

Regarding `CCc1c(C(C)O)oc2ccc3c(C)cc(=O)oc3c12` (stereo not given), the AC50 is 0.282 µM (active). For `CN(Cc1ccco1)c1ncncc1-c1cccc(NS(C)(=O)=O)c1`, the concentration at half-maximal activity (AC50) was 15.8 µM (active). The same measure, in the same setting: for `CS(=O)(=O)Nc1cccc(-c2cncnc2NCc2cccs2)c1` the value was 15.8 µM (active). On to `Cc1cc2ccccc2c[n+]1CC(O)C[n+]1cc2ccccc2cc1C`, for which the activity, negative = inhibition was -17.4% [at 11.4 µM] (inactive). Consider `CN(C)Cc1cc(C(C)(C)C)ccc1-c1ccc(C(C)(C)C)cc1CN(C)C`, for which the activity, negative = inhibition is -17.9% [at 2.29 µM] (inactive). On to `Cc1n[nH]c(=S)n1/N=C/c1ccccc1OCc1ccc(Cl)cc1`, for which the AC50 was 1.58 µM (active). `Cc1ccc(NC(=O)CCC(=O)NNC(=O)c2cccs2)c(C)c1`: the AC50 result is “inactive”.

For `CCS(=O)(=O)NCCc1cc2ccc(C)cc2[nH]c1=O`, the AC50 was 20 µM (active). On the same count and under the same terms, the value for `O=c1c2c(nc3c(-c4ccccc4)c[nH]n13)CCC2` was 5.62 µM (active). `Cc1ccc(N=Nc2c(=O)[nH]n3c(C)cc(C)nc23)cc1`: the AC50 is 12.6 µM (active). On the same count and under the same terms, for `Cc1ccc(S(=O)(=O)CCCS(=O)(=O)c2ccc(C)cc2)cc1` the value was “inactive”; for `COc1ccc(NC2=NC(=S)N(c3ccc(C)cc3)C23CCCCC3)cc1`, “inactive”. Turning to `CCCCCN(CCCCC)C(=O)[C@H](CCC(=O)O)NC(=O)c1ccc(Cl)c(Cl)c1`, the AC50 result was “inactive”. With `O=C(O)CN1CCN(Cc2ccc(F)cc2Cl)C1=O`, the AC50 is 5.62 µM (active). `Nc1ccc(-c2sc(N)nc2-c2ccccc2)cc1`: the AC50 is 8.91 µM (active). On the same count and under the same terms, the value for `COc1cc(/C=C(\C#N)C(=O)NCC2CCCO2)c([N+](=O)[O-])cc1OC` (stereo not given) was 4.47 µM (active). As to `O=C1C(C2=NC(C(=O)O)C3C(=O)N(c4ccc(Cl)cc4)C(=O)C23)=C(O)c2ccccc21` (stereo not given), the AC50 entry is “inactive”.

A word on the AC50: it is the concentration giving half of the maximal activity seen.
